Screening data deposited in PubChem BioAssay by The Scripps Research Institute Molecular Screening Center.
Most compounds without a hit are left out; they make up all but 2.3% or so of the library.
CHO-K1 Ca antag: counter-screen for M1 antagonists: effect in parental CHO-K1 cells; ATP-induced calcium, Fluo-8 fluorescence; inhibition, % at 3 µM; actives 0.6% (n = 360,000); AID 602250;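 active = inhibition above a per-plate cutoff, the plate's mean sample inhibition plus 3 SD, cut at about 24% in these data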
CHO-K1 Ca ag: nonselective activator or artifact in parental CHO-K1 cells. activation, % at 3 µM. AID 602248. Fluo-8 calcium fluorescence; scaled to maximal ATP response, vehicle zero. actives 0.48% (n = 360,000); in the data active = activation above about 15%;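 note: untransfected CHO-K1 host cells lacking M1 receptor as counterscreen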
M1 ag: agonists of human M1 muscarinic receptor; P11229; CHO-K1 hM1, Fluo-8 calcium fluorescence, agonist mode; 0% DMSO, 100% acetylcholine EC100; activation, % at 3 µM; actives 0.33% (n = 360,000); AID 588814;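 active = activation above the run's mean compound activation plus 3 SD, cut at about 16% in these data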;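 note: peak over basal fluorescence ratio within a 140 s kinetic read after compound addition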
Target sequence (P11229 whole entry, looked up): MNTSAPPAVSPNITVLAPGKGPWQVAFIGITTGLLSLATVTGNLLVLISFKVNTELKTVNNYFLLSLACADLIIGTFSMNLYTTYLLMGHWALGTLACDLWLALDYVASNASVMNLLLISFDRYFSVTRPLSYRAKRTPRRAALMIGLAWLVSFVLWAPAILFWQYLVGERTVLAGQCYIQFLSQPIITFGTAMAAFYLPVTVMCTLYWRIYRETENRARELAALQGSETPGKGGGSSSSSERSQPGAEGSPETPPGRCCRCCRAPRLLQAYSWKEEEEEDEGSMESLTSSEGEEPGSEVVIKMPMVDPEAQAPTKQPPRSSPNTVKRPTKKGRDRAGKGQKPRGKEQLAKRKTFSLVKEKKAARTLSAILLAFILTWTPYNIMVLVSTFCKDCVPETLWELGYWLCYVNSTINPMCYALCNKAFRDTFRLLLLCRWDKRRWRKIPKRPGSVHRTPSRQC
M1 PAM: positive allosteric modulators of human M1 muscarinic receptor; P11229; AID 588819; activation, % at 3 µM; actives 0.088% (n = 360,000); CHO-K1 hM1, Fluo-8 calcium fluorescence, ACh EC20; 0% = ACh EC20, 100% = maximal ACh; in the data active = activation above about 19%, passing the limit was not always enough
CHRM1 antagonist: blocks human M1 muscarinic receptor; P11229; CHO-K1 hM1, Fluo-8 calcium fluorescence, ACh EC80 antagonist; inhibition, % at 3 µM; actives 1.3% (n = 360,000); AID 588852;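 active = percent inhibition above its own plate's cutoff, namely the mean of that plate's compound wells plus 3 SD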;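 note: peak over basal fluorescence ratio during 140 s after agonist addition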
CHO-K1 Ca PAM: counter-screen for M1 PAMs: effect in parental CHO-K1 cells; activation, % at 3 µM; actives 0.02% (n = 360,000); ATP EC20, Fluo-8 calcium fluorescence; 0% at ATP EC20, 100% at ATP max;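 active = activation above the run cutoff, the mean activation of all test compounds plus 3 SD, cut at about 40% in these data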;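 note: peak over basal fluorescence ratio in a 140 s read after ATP addition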
Of the large screens only hits and unclear results are named; the others gave an inactive call.

Cc1c(C(=O)NCc2ccc3c(c2)OCO3)oc2ccc(S(=O)(=O)N3CCCCC3)cc12	CHRM1 antagonist 28
COC(CNC(=O)c1ccc2c(c1)ncn2-c1ccc(C)cc1C)OC	CHO-K1 Ca ag 17.5
Clc1ccc(CSc2nnc(NC3=NCCCCC3)s2)cc1	CHRM1 antagonist 33
Cc1cc(/C=C2\SC(=S)N(Cc3ccco3)C2=O)c(C)n1-c1cccnc1	none
Cc1c(C(=O)NCc2ccc(C(C)C)cc2)sc(=O)n1Cc1ccc(S(=O)(=O)N(C)C)cc1	CHRM1 antagonist 34
CCC(C(=O)N1CCN(c2ncccn2)CC1)c1ccccc1 (stereo unspecified)	CHRM1 antagonist 27
CCCCOc1ccccc1NC(=O)c1scc2c1OCCO2	CHO-K1 Ca PAM 53
CCN(CC)CC#CCC(C)(c1ccccc1)c1ccccc1	CHRM1 antagonist 72.3
C=CCn1c(-c2cc(-c3ccccc3)sc2N)n[nH]c1=S	none
CN(C)Cc1ccccc1CCc1ccccc1	CHRM1 antagonist 59.6
CC(=O)c1cn(CC(=O)Nc2ccccc2C(F)(F)F)c2ccccc12	CHO-K1 Ca antag 27
CCOC(=O)c1ccc(S(=O)(=O)n2c(=O)oc3ccccc32)cc1	CHRM1 antagonist 31.2
COc1ccc(C(=O)C2CCCN(Cc3cccc4c3OCO4)C2)cc1OC (stereo unspecified)	CHRM1 antagonist 29.2
CCOC(=O)C1=CCN(S(=O)(=O)c2ccc(C)cc2)C1c1ccc(Cl)cc1 (stereo unspecified)	none
COc1ccc(C)cc1Nc1n[n+](-c2ccccc2)c(-c2c(OC)ccc3ccccc23)s1	CHO-K1 Ca ag 16, CHRM1 antagonist 31
OC1(c2ccc(Cl)cc2)CCN(Cc2c[nH]c3ccccc23)CC1	M1 ag 22
COc1ccc(NC(=O)C2CC3CCC2C3)c(OC)c1 (stereo unspecified)	none
COC(=O)Cc1ccc(OC2(C)CCN(Cc3ccc(-c4ccccn4)cc3)C2)cc1 (stereo unspecified)	CHRM1 antagonist 59
NNC(=O)c1[nH]c2ccc([N+](=O)[O-])cc2c1-c1ccccc1	none
CC(=O)NCCC(=O)NCC1(N(C)Cc2ccccc2)Cc2ccccc2C1	CHO-K1 Ca ag 16
NC(=NCc1ccc2c(c1)OCO2)NC(=O)c1ccccc1	CHRM1 antagonist 24.4
CCc1cc(OCCCCNCc2ccccc2)ccc1Cl	CHO-K1 Ca ag 17
Cc1cccc(C(=O)NC(C)C(c2cccs2)N2CCOCC2)c1 (stereo unspecified)	CHO-K1 Ca ag 15
O=C(Nc1nnc(C2CC2)s1)C1Cc2ccccc2CN1S(=O)(=O)c1ccccc1F (stereo unspecified)	none
COc1ccc(/C=N/NC(=O)CCSc2nc3ccccc3s2)cc1	none
CN(C)C(=O)CCc1ccc2c3c([nH]c2c1)[C@]1(C)[C@@H](C(=O)N2CCOCC2)C[C@H](CC(=O)NCCN2CCOCC2)C(=O)N1CC3	CHO-K1 Ca antag 24.4
O=C(NNC1=Nc2cccc3cccc1c23)c1ccc(Br)cc1	none
COc1cccc(CNC(=O)CCCNS(=O)(=O)c2cccs2)c1	CHO-K1 Ca antag 42
Cc1cc(C)cc(-c2nnc(SCC(=O)c3c(N)n(C4CC4)c(=O)[nH]c3=O)o2)c1	none
N#CCSc1nc2ccc(N3CCCCC3)cc2c(=O)n1Cc1ccccc1	CHRM1 antagonist 21.8
Cc1ccc(CN(C)C(=O)c2cccc(S(=O)(=O)N3CCN(c4ccccc4)CC3)c2)cc1	none
c1ccc(CN2CCN(CCOCCOc3ccc4c(c3)CCC4)CC2)cc1	CHRM1 antagonist 29.2
CCOC(=O)C1CCCN(C(=S)Nc2ccc(F)cc2)C1 (stereo unspecified)	M1 ag 79, CHRM1 antagonist 69
O=C(NCc1ccccn1)C1CCCN(S(=O)(=O)c2cc(Cl)ccc2Cl)C1 (stereo unspecified)	none
O=C(c1cc(COc2cccc3cnccc23)on1)N1CCCC(CCCO)C1 (stereo unspecified)	CHO-K1 Ca ag 22, CHRM1 antagonist 48
Cc1ccc(N(CC(O)CN2CCCCC2)S(=O)(=O)c2ccccc2[N+](=O)[O-])cc1 (stereo unspecified)	none
NS(=O)(=O)c1ccc(CCNC(=O)c2ccc(NC3=NC4CS(=O)(=O)CC4S3)cc2)cc1 (stereo unspecified)	none
CCOc1cc2c3c(c1)C1(C(=O)N3C(C)(C)C=C2C)C(C#N)=C(N)Oc2cc(O)ccc21 (stereo unspecified)	CHO-K1 Ca antag 29.5
Cc1cc(C)c(C)c(S(=O)(=O)NCc2cccnc2)c1C	none
NC(=O)C1CCN(C(=O)C2CCC(=O)N(C3CCCCCC3)C2)CC1 (stereo unspecified)	none
COc1ccc(OC)c(-c2cc(C3CCN(c4cc(Cl)nc(N)n4)CC3)[nH]n2)c1	CHO-K1 Ca antag 25.1
COc1cccc(CNC(=O)[C@@H]2CCCN2C(=O)[C@@H]2CCCN2C(=O)c2cccc3ccccc23)c1	none (no result: M1 ag, M1 PAM, CHRM1 antagonist)
CC1(C)CC(NC(=O)c2cc(S(=O)(=O)N3CCOCC3)c(Cl)cc2Cl)CC(C)(C)N1	M1 PAM 31
COc1ccc(NC(=O)c2ccc(COc3ccccc3Br)o2)c(OC)c1	none
Nc1nc(NCCCN2CCOCC2)nc(NCc2ccccc2)c1[N+](=O)[O-]	CHRM1 antagonist 66.1
CCCCCC#CCN1CCN(C23CC4CC(CC(C4)C2)C3)CC1	none
CN(Cc1cccc2cnccc12)C(=O)c1cc(COc2ccc(F)cc2F)on1	none
CCCCC(=O)Nc1ccc(C(=O)Nc2cccnc2)cc1	none
Cc1cn([C@@H](CCCCNC(=O)OC(C)(C)C)C(=O)NCCCCCCCCCCC(=O)N2CCN(C(=O)OC(C)(C)C)CC2)nn1	CHO-K1 Ca ag 15.8, CHRM1 antagonist 43.8
COc1cc(C(=O)NC(=S)NNC(=O)c2ccc3c(c2)OCO3)cc(OC)c1OC	M1 ag 17
CCC(C#CCN1CCCCC1)(CC)OCCC#N	CHRM1 antagonist 63
O=S(=O)(CC(O)(c1ccccc1)c1ccccc1)CC(O)(c1ccccc1)c1ccccc1	none
COc1ccc(S(=O)(=O)N2CCCCCC2)cc1C(=O)N(C)Cc1ccc(OC)c(OC)c1OC	none
Cc1cc(S(=O)(=O)Nc2ccc(C(=O)NCC(c3ccccc3)N(C)C)cc2)ccc1F (stereo unspecified)	none
N/C(=N\OC(=O)CC1CCCCC1)c1ccncc1	CHO-K1 Ca ag 17
O=C(Cn1c(-c2ccccn2)nc2ccccc21)N/N=C/c1ccccn1	CHO-K1 Ca antag 30
COc1ccc(CNC(=O)C/C(C)=N/NC(=O)C23CC4CC(CC(C4)C2)C3)cc1	none
